From PubChem BioAssay
Inconclusive results are not listed. Active and inactive are the calls of the source.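 The calls were made as follows, unless noted: active = viability increase at or above a cutoff of the median across tested compounds plus 3 SD (cut at about 8.5% in these data, passing the limit was not always enough); inconclusive = some gains above the cutoff, reason not given; inactive = the rest.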

Legend:
[1] = target: Pantothenate synthetase (Mycobacterium tuberculosis (strain ATCC 25618 / H37Rv)) (UniProt P9WIL5); experiment: Recombinant Mtb pantothenate synthetase (PanC) inhibitors, coupled enzyme, confirmatory (AID 375; call rule not given here;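 also: 0% = full reaction with vehicle and 100% = no enzyme background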); details: coupled enzyme assay; at 10 µM, stronger effect = higher value
Chain of Pantothenate synthetase (Mycobacterium tuberculosis (strain ATCC 25618 / H37Rv)) (P9WIL5 whole entry, looked up): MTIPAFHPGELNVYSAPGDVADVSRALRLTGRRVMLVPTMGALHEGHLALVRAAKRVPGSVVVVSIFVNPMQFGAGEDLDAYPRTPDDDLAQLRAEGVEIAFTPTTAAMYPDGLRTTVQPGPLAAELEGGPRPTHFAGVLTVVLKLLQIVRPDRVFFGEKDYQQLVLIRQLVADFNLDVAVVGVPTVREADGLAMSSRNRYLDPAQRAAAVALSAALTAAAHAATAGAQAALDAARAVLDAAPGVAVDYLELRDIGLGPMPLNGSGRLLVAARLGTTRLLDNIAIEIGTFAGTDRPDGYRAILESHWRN

[2] = reducers of endogenous Her2 protein level, primary screen, SKBR3 breast tumor cells, AlphaScreen, ATP viability (AID 461;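 active = Her2 level under about 52% in both replicate screens, with viability over 70% of control, limit read from the data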;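 as to Her2 level: lower value means less Her2 protein in the cells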;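 as to viability: percent of carrier control wells set as 100% viability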); details: 18-24 h, measured here: SKBR3 viability, ATP luminescence, at 10 µM
[3] = target: Receptor tyrosine-protein kinase erbB-2 (Homo sapiens) (UniProt P04626); experiment: as above; details: 18-24 h, at 10 µM, stronger effect = lower value
Chain of Receptor tyrosine-protein kinase erbB-2 (Homo sapiens) (P04626 whole entry, looked up): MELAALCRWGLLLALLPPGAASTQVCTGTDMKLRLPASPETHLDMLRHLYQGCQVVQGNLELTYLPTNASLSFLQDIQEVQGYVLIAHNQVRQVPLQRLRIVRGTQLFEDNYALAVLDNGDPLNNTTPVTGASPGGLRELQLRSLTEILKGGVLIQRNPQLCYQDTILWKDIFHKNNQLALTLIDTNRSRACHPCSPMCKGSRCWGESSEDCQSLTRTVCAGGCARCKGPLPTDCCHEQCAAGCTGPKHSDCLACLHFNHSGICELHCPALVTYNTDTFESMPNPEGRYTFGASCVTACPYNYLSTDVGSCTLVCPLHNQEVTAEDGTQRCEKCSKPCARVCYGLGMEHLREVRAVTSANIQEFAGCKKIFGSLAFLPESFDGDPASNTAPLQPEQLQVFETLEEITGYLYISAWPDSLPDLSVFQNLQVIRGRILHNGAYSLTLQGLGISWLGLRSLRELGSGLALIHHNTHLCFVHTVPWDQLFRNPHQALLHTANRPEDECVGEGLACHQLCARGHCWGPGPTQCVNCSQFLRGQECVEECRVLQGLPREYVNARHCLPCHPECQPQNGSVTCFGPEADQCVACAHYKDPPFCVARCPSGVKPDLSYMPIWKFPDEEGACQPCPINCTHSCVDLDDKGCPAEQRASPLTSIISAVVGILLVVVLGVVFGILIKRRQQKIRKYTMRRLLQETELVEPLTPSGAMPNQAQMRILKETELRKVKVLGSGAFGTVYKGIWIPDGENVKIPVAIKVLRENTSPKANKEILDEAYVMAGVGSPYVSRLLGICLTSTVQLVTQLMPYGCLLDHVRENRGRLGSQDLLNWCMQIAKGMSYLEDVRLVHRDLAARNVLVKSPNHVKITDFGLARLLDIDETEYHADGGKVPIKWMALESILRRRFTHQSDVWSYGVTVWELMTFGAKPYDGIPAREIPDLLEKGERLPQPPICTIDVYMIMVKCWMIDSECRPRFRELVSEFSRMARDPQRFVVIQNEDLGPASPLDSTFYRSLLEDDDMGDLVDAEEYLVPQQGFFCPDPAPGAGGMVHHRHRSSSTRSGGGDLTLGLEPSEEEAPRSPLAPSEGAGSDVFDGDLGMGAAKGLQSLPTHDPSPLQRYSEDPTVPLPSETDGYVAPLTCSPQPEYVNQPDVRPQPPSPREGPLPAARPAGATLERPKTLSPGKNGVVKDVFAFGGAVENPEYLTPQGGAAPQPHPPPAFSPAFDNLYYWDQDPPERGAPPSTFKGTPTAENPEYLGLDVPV

[4] = SK-BR-3 cell growth inhibitors, pilot screen, 24 h, human (AID 572;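 active = viability at or below 10% of carrier control in both of two separate runs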;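 also: compound exposure lasted between 18 and 24 h rather than exactly 24 h; 100% = carrier-treated control wells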); details: SK-BR-3 viability, CellTiter-Glo luminescence, at 10 µM, stronger effect = lower value
[5] = HUVEC growth inhibition – cell-based, human, primary screen (AID 575;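 active = viability at or below 30% in both replicate assays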;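 also: 100% = median of untreated cell wells with 0.1% DMSO on each plate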); details: HUVEC proliferation, CellTiter-Glo luminescence, 72 h; at 10 µM; stronger effect = lower value
[6] = growth inhibitors of H69AR lung tumor, primary screen, human, duplicate replicates (AID 580;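 active = viability at or under a set limit in both replicates, limit being median viability minus 3 SD, cut at about 48% in these data, passing the limit was not always enough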;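 also: 100% = mean luminescence of untreated wells and 0% = no signal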); details: H69AR lung tumor cells viability, ATP luminescence, 72 h; at 10 µM; stronger effect = lower value
[7] = reversal of MRP1-mediated doxorubicin resistance, pilot screen, H69AR cells, doxorubicin co-treatment (AID 601;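 active = viability loss from added drug above about 55%, and viability with drug at most 40%, in both replicates, limit read from the data, passing the limit was not always enough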); details: CellTiter-Glo, 72 h, at 10 µM; for differential viability (reversal): stronger effect = higher value
[8] = 384-well plate pilot, post-Golgi transport modulator project, inhibition of yeast transport mutant growth (AID 636; in the data active = inhibition above about 31%); details: absorbance 615 nm, about 18 h, stronger effect = higher value
[9] = growth suppression of yeast trafficking mutant, preliminary HTS, modulators of trafficking downstream of Golgi apparatus project, 1536-format plate, OD 615 nm (AID 637; in the data active = inhibition above about 30%); details: yeast transport mutant growth, absorbance 615 nm, 18 h; stronger effect = higher value
[10] = OD615 S. cerevisiae growth inhibition, permissive medium, pilot counter-assay, permissive growth control for S. cerevisiae lifespan shortening project (AID 705;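 active = growth inhibition above 25% in both replicates, a cutoff set 3 SD above the mean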); details: OD615, 24 h, at 10 µM, stronger effect = higher value
[11] = Restrictive medium S. cerevisiae growth inhibition, OD615, pilot screen of yeast lifespan reduction project, restrictive growth control (AID 706;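 active = growth inhibition above a set limit, 3 SD over mean compound inhibition, in both replicates, cut at about 43% in these data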;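 also: modified DeaD lifespan yeast strain shifted to restrictive glucose medium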); details: OD615, 48 h, at 10 µM, stronger effect = higher value
[12] = viability gain of MRP-1-high H69AR cells under doxorubicin, pilot screen, MRP-1 activator project, CellTiter-Glo, duplicate (AID 807); details: H69AR viability with doxorubicin, CellTiter-Glo luminescence; at 10 µM; stronger effect = higher value;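 also: compound pretreatment 18-22 h then 72 h combined with doxorubicin; 0% = doxorubicin alone and 100% = vehicle without doxorubicin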
[13] = growth suppression of beta-catenin knockout HCT116, pilot screen, human colon tumor cells (AID 823;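 active = cell viability at or below a set limit in both duplicate runs, the limit being the all-compound median minus 4 SD, cut at about 23% in these data, passing the limit was not always enough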;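 also: 0% = wells killed by 20 µM Hyamine and 100% = untreated DMSO cell wells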); details: CellTiter-Glo, 60 h, at 10 µM, stronger effect = lower value
[14] = inhibitors of the yeast RAM network, pilot screen, dse1pr::URA3 reporter, 5-FOA selection (AID 869;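 active = inhibition over a set limit, the all-compound mean plus 3 SD, in both replicate runs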;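 also: 0% = DMSO wells with no growth and 100% = 10 µM 1-NA-PP1 with full growth; RAM network block rescues cells from 5-FOA so hits raise OD615 growth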); details: S. cerevisiae dse1pr::URA3 5-FOA growth, OD615, 2 d, at 10 µM, stronger effect = higher value
[15] = RAM signaling pathway blockade in yeast – S. cerevisiae, Pdr1DBD-CYC8 efflux-inhibited sensitized strain, primary screen (AID 1298;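 active = RAM network inhibition above 8.4% in each of two replicates, 3 SD over the compound average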;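 also: 0% = DMSO untreated cells without growth and 100% = 10 µM 1-NA-PP1 full growth; higher means more yeast growth rescued from 5-FOA killing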); details: S. cerevisiae cbk1-as DSE1-URA3 strain, 5-FOA growth OD615, 2 d; at 50 µM; stronger effect = higher value
[16] = growth suppression of PTEN-deleted HCT116, pilot screen, cell-based, HCT116 clonal line, CellTiter-Glo (AID 824;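 active = viability at or below 27.92% in each of two runs, the all-compound median minus 4 SD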;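 also: 0% = 20 µM Hyamine control and 100% = vehicle cell control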); details: 60 h, at 10 µM, stronger effect = lower value
[17] = H69AR cells + 2 uM doxorubicin, measured here: viability with 2 uM doxorubicin, stronger effect = lower value
[18] = H69AR cells, compound alone cytotoxicity

COc1ccc(C2SCC(=O)Nc3c2c(=O)[nH]n3C2CCCCCC2)cc1OC (configuration not stated)
91.3%: viability [7, 18]
83.8%: viability [7, 17]
inactive: inhibition [1] 6% | Her2 level [3] 89% | viability [4] 124% | viability [5] 105% | viability [6] 91.3% | differential viability (reversal) ([7]; H69AR cells + 2 uM doxorubicin) 7.54% | inhibition [8] -5.6% | inhibition [9] 4.1% | growth inhibition [10] -18.6% | growth inhibition [11] -6.19% | viability increase [12] -4.42% | viability [13] 92.4% | inhibition [14] 0.915% | RAM network inhibition [15] 1.3%
124%: viability [2]

C=CCOC(=O)COc1cc(C)cc2oc(=O)c3c(c12)CCC3
84.4%: viability [7, 18]
86.7%: viability [7, 17]
inactive: inhibition [1] 1% | viability [4] 81% | viability [5] 97.2% | viability [6] 84.4% | differential viability (reversal) ([7]; H69AR cells + 2 uM doxorubicin) -2.28% | inhibition [8] -5.73% | inhibition [9] -0.73% | growth inhibition [10] -7.89% | growth inhibition [11] -2.46% | viability increase [12] -0.23% | viability [13] 90.7% | viability [16] 99.4% | inhibition [14] 1.63% | RAM network inhibition [15] 6.89%

CC(C)NS(=O)(=O)c1ccc(OCC(=O)N2CCN(C)CC2)cc1
inactive: growth inhibition [10] -11.8% | growth inhibition [11] -2.15% | viability increase [12] -0.3% | viability [13] 96.3% | viability [16] 102% | inhibition [14] 1.13% | RAM network inhibition [15] 3.6%

CN1CCN(c2nc3ccccc3c(=O)n2-c2ccccc2)CC1
98.5%: viability [2]
89.6%: viability [7, 17]
inactive: inhibition [1] 0% | Her2 level [3] 104% | viability [4] 98.5% | viability [5] 79.9% | viability [6] 86.3% | differential viability (reversal) ([7]; H69AR cells + 2 uM doxorubicin) -3.29% | inhibition [8] 0.64% | inhibition [9] -1.17% | growth inhibition [10] -13.4% | growth inhibition [11] -1.59% | viability increase [12] -2.67% | viability [13] 98.1% | viability [16] 99.3% | inhibition [14] 2.02% | RAM network inhibition [15] 1.34%
86.3%: viability [7, 18]

O=C(Cc1ccccc1)Oc1cccc(N2C(=O)CCC2=O)c1
inactive: growth inhibition [10] -15.7% | growth inhibition [11] -12.2% | viability increase [12] -0.69% | viability [13] 101% | viability [16] 94.8% | inhibition [14] 1.23% | RAM network inhibition [15] 3.42%

Cc1cc(C)n2c(Br)c(CN3CC4CC(C3)c3cccc(=O)n3C4)nc2n1 (configuration not stated)
inactive: growth inhibition [10] -3.02% | growth inhibition [11] -5.3% | viability increase [12] -2.43% | viability [13] 90.9% | viability [16] 105% | inhibition [14] 1.09% | RAM network inhibition [15] -0.1%

Cc1ccnc(-n2c(C)nc3ccccc3c2=O)c1
inactive: growth inhibition [10] -1.76% | growth inhibition [11] -3.79% | viability increase [12] -2.48% | viability [13] 90.8% | viability [16] 90.7% | inhibition [14] 0.27% | RAM network inhibition [15] -0.81%

CCCCCn1c(=O)c(C(=O)Nc2ccncc2)c(O)c2ccccc21
inactive: viability increase [12] -8.28% | inhibition [14] -0.43% [strain carries analog-sensitive mutant Cbk1 kinase] | RAM network inhibition [15] -1.36%
active: growth inhibition [10] 92.1% | growth inhibition [11] 100% | viability [13] 13.2% | viability [16] 9.96%

CN(C)C(=O)Oc1ccc(C(=O)c2ccccc2)cc1
inactive: growth inhibition [10] -2.66% | growth inhibition [11] 5.16% | viability increase [12] 1.59% | viability [13] 101% | viability [16] 95.1% | inhibition [14] 0.43% | RAM network inhibition [15] 0.92%

Cn1cc(C(=O)c2ccccc2)c2ccccc21
inactive: growth inhibition [10] -1.98% | growth inhibition [11] 0.835% | viability increase [12] -1.92% | viability [13] 80.8% | viability [16] 87.1% | inhibition [14] 0.46% | RAM network inhibition [15] -3.38%

O=C(CN1CC(c2ccccc2)CC1=O)Nc1ccccc1 (configuration not stated)
inactive: growth inhibition [10] -20.4% | growth inhibition [11] -12.7% | viability increase [12] -1.8% | viability [13] 106% | viability [16] 95.4% | inhibition [14] 1.06% | RAM network inhibition [15] 4.01%

Cc1ccc2c(c1)C1CN(C)CCC1N2C(=O)Cn1nnc(-c2ccccc2F)n1 (configuration not stated)
inactive: growth inhibition [10] 6.06% | growth inhibition [11] -9.18% | viability increase [12] -5.58% | viability [13] 85.2% | viability [16] 83.8% | inhibition [14] 0.18% | RAM network inhibition [15] 3.31%

O=c1c2ccccc2nc(-c2ccco2)n1-c1ccccn1
inactive: growth inhibition [10] -12.2% | growth inhibition [11] -7.09% | viability increase [12] -0.82% | viability [13] 107% | viability [16] 95.2% | inhibition [14] 1.16% | RAM network inhibition [15] 3.37%

Cc1nc2cc(C(F)(F)F)ccc2n1C1CCN(Cc2nnnn2Cc2cccs2)CC1
inactive: growth inhibition [10] -11.3% | growth inhibition [11] -18.3% | viability increase [12] -6.21% | viability [13] 76.1% | viability [16] 67.6% | inhibition [14] 1.01% | RAM network inhibition [15] -0.01%

CC(C)CC1C(C#N)=C(N)Oc2c1c(=O)oc1ccccc21 (configuration not stated)
inactive: growth inhibition [10] -12.7% | growth inhibition [11] -16.4% | viability increase [12] -0.17% | viability [13] 102% | viability [16] 99.8% | inhibition [14] 1.71% | RAM network inhibition [15] 8.07%

O=c1cccc2n1CC1CC2CN(C(c2ccccc2)c2sc3ncnn3c2O)C1 (configuration not stated)
inactive: growth inhibition [10] 4.58% | growth inhibition [11] 3.32% | viability increase [12] -1.49% | viability [13] 93.8% | viability [16] 96.8% | inhibition [14] 1.01% | RAM network inhibition [15] 1.32%
